Each structure is given as a SMILES string. Where “and” joins values, the source holds several entries; their conditions need not be identical. Identical values can stand only once. Results filed as inconclusive are left out. A number with no mark means an inactive call. Calls of active or inactive are those of the source. Calls follow the shape of the dose curve; as a rule, active = well fitted curve in the direction sought with a large enough effect; inconclusive = small, poorly fitted or top-dose-only effect, or another doubt; inactive = no such curve, though single readings can be large; an effect the other way counts as inactive or inconclusive.

Assay [1] concerns the target Cellular tumor antigen p53 (Homo sapiens) (UniProt P04637). Put plainly: Primary qHTS for small molecule compounds that upregulate eGFP-tagged delta133p53alpha (in N-terminal) cells. (AID 2060322). Also: nearly all actives have a fitted effect of over 75% in size.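 As to activation: cells pre-induced with doxycycline then dosed without doxycycline; series mostly up to about 56 µM; 0% = DMSO vehicle and 100% = reference activator.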 The note with it: NCI-H358 eGFP-delta133p53alpha fluorescence, 24 h; activation: stronger effect = higher value. In outline:
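NCI-H358 cells pre-induced 24 h with 10 ng/ml doxycycline for eGFP-delta133p53alpha, plated dox-free and exposed 24 h at 37C to titrated compounds. Fixed, Hoechst-stained; gated GFP peak intensity by laser scanning cytometry, normalized to DMSO (0%) and 57.5 uM 5-azacytidine (100%).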

Assay [2] is described as follows: BET inhibitor-based combinations targeting novel dependencies in MECOM-rearranged (r) AML: SET-2 cell line (AID 2202231). Also: nearly all actives have a fitted effect of over 35% in size.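 As to viability: plate controls were DMSO treated cells for no effect and wells without cells for full effect.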 The note with it: SET-2 AML cells viability, CellTiter-Glo luminescence, 48 h; viability: stronger effect = lower value, concentration not given here. In outline: (§1)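 Cells were plated at 500 per well and exposed to an 11-point dose series of each drug for 48 hr. Viability was measured by CellTiter-Glo luminescence, normalized to DMSO and empty-well controls, and summarized as AUC and per-cell-line Z-AUC.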

Assay [3] is described as follows: BET inhibitor-based combinations targeting novel dependencies in MECOM-rearranged (r) AML: UCSD-AML1 cell line (AID 2202235). Also: nearly all actives have a fitted effect of over 40% in size. The procedure, abridged: (§2)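 Activity is given as area under the curve and as Z-AUC, mean-centred within each cell line. It comes from 11-point dose curves normalized to DMSO and empty wells. CellTiter-Glo luminescence was read after 48 hr drug exposure of 500 cells/well.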

Assay [4] is described as follows: BET inhibitor-based combinations targeting novel dependencies in MECOM-rearranged (r) AML: AML-194 cell line (AID 2202237; also: nearly all actives have a fitted effect of over 40% in size). The procedure, abridged: as §1
Assay [5] is described as follows: BET inhibitor-based combinations targeting novel dependencies in MECOM-rearranged (r) AML: AML-191 cell line (AID 2202236; also: nearly all actives have a fitted effect of over 35% in size). The procedure, abridged: as §1
A short description of assay [6]: BET inhibitor-based combinations targeting novel dependencies in MECOM-rearranged (r) AML: OCI-AML3 cell line (AID 2202232). Also: nearly all actives have a fitted effect of over 35% in size. The note with it: Potency: OCI-AML3 viability. The procedure, abridged: as §1
The nature of assay [7]: BET inhibitor-based combinations targeting novel dependencies in MECOM-rearranged (r) AML: MV-4-11 cell line (AID 2202233). Also: nearly all actives have a fitted effect of over 45% in size. The procedure, abridged: as §2
A short description of assay [8]: BET inhibitor-based combinations targeting novel dependencies in MECOM-rearranged (r) AML: HNT-34 cell line (AID 2202234). Also: nearly all actives have a fitted effect of over 35% in size. The procedure, abridged: as §2
Potency is read from the fitted curve at half-maximal effect.

Chain of Cellular tumor antigen p53 (Homo sapiens) (P04637 whole entry, looked up): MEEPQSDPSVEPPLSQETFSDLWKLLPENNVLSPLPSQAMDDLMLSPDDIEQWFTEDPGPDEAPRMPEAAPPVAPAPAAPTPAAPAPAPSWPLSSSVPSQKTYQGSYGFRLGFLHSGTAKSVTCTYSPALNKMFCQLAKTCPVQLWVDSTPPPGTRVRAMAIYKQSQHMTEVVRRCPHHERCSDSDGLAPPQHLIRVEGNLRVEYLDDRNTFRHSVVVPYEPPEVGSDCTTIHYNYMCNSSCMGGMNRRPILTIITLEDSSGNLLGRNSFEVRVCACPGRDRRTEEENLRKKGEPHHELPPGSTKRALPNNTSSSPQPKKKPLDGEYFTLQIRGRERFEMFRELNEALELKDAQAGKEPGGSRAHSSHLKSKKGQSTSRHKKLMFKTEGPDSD

By viability is commonly meant a read-out of living cells in per cent, often relative to untreated cells. `CCCCOCCOc1nc(-c2ccc(C(=O)O)c(F)c2)sc1C`: the activation in assay [1] is 13.4%. The viability in assay [2] was 85.8%. The Potency entry in assay [3] and in assay [4] was “inactive” in each case.
Take `O=C(/C=C/N1C[C@H]2C[C@@H]1CN2c1ccccn1)c1ccccc1O`: the activation in assay [1] is 21.2%. For the same compound, the Potency in assay [2] was 372 nM (active). For the same compound, the Potency result in assay [3], in assay [5] and in assay [4] was “inactive” each time.
Regarding `Cc1cc(NC(=O)Nc2ccc(N(C)C)cc2)c2cc(F)cc(F)c2n1`, in assay [1], the activation was -0.105%. Also, the Potency in assay [6] was 8110 nM (active).
As to `CC(=O)OCCN1C(=O)c2c(C)nc3ccc(S(=O)(=O)N4CCOCC4)cc3c2C1=O`, in assay [1], the activation is 22.9%. For the same compound, the Potency result in assay [6], in assay [7], in assay [8], in assay [3], in assay [5] and in assay [4] was “inactive” throughout.
Take `CCNC(=O)c1cc2c(-c3cc(OCCN4CCCC4)c(Cl)cc3Cl)nc(N)nc2s1`: the activation in assay [1] was -12.6%. Moreover, the Potency in assay [6] is 2040 nM (active); in assay [7], 363 nM (active); in assay [8], 1820 nM (active); in assay [3] it was 1290 nM (active); in assay [5] it was 1820 nM (active).
Turning to `N=C(N)c1ccc2cc(OC(=O)c3ccc(N=C(N)N)cc3)ccc2c1`, in assay [1], the activation is -10.5%. Moreover, in assay [2], the viability is 105%. The Potency in assay [3] and in assay [5] was 23500 nM (active) each time.
Regarding `Cc1cnc(C(=O)O)c[n+]1[O-]`, the activation in assay [1] is -19.2%. In addition, the Potency result in assay [6], in assay [7], in assay [8], in assay [3], in assay [5] and in assay [4] was “inactive” throughout.
Consider `CC(=O)SC[C@@H](C)C(=O)N1CCC[C@H]1C(=O)N[C@@H](Cc1ccccc1)C(=O)O`, for which the activation in assay [1] is -26.8%. In addition, the Potency result in assay [6], in assay [7], in assay [8], in assay [3], in assay [5] and in assay [4] was “inactive” throughout.
Regarding `COc1ccc(C[C@@H](C)[C@@H](C)Cc2ccc(OC)c(OC)c2)cc1OC`, in assay [1], the activation was 11.5%. Further, the Potency in assay [2] and in assay [5] was 18600 nM (active) in each case. The Potency result in assay [8], in assay [3] and in assay [4] was “inactive” each time.
As for `O=c1c(O)c(-c2ccc(O)cc2)oc2cc(O)cc(O)c12`, the activation in assay [1] is 36.9%. Also, the viability in assay [2] was 105%. Also, the Potency result in assay [3] and in assay [4] was “inactive” in each case. In assay [5], the Potency is 14800 nM (active).
In the case of `Cc1cc([C@@H](C)Nc2ccccc2C(=O)O)c2nc(N3CCOCC3)cc(=O)n2c1`, the activation in assay [1] is 14.9%. Besides, the Potency in assay [6] is 1320 nM (active); in assay [7], 6610 nM (active).
Regarding `O=C(O)c1ccc(-n2nc(-c3ccccc3O)nc2-c2ccccc2O)cc1`, the activation in assay [1] is -1.69% and -24.7%. Moreover, the Potency in assay [2] was 20900 nM (active); in assay [5], 16600 nM (active). In assay [3], the Potency result was “inactive”.
Take `CC[C@@H](C)[C@H](NC(=O)[C@H](CC1CCCCC1)NC(=O)c1ccno1)C(=O)N1CCC2(CCc3ccccc32)CC1`: in assay [1], the activation is 0.928% and 1.43%. Besides, the viability in assay [2] was 50.5%. Further, the Potency entry in assay [3] and in assay [4] was “inactive” each time.
For `O=[N+]([O-])c1cn2c(n1)OC[C@@H](OCc1ccc(OC(F)(F)F)cc1)C2`, the activation in assay [1] is 9.64%. Besides, the viability in assay [2] is 111%. Further, the Potency entry in assay [3], in assay [5] and in assay [4] was “inactive” in each case.
For the compound `CSc1cccc(Nc2ncc3cc(-c4c(Cl)cccc4Cl)c(=O)n(C)c3n2)c1`, the activation in assay [1] was -0.477%. Also, the Potency entry in assay [6] is “inactive”.
With `C[C@]12C=CC(=O)C=C1CC[C@@H]1[C@@H]2[C@@H](O)C[C@@]2(C)[C@H]1CC[C@]2(O)C(=O)CO`, the activation in assay [1] was -4.18%. Moreover, the viability in assay [2] is 103%. Also, the Potency entry in assay [8] and in assay [3] was “inactive” throughout. The results for the Potency in assay [5] and in assay [4] were 372 nM (active) and 1180 nM (active), respectively.
On to `CC(COc1ccccc1)N(CCCl)Cc1ccccc1` (stereo not drawn), for which, in assay [1], the activation was -9.21% and 7.69%. Besides, in assay [2], the viability was 99.7%. Further, the Potency in assay [8] was 16600 nM (active). The Potency entry in assay [3] and in assay [4] was “inactive” in each case.
In the case of `O=c1[nH]nc(Sc2ncc([N+](=O)[O-])s2)n1-c1ccc2c(c1)OCCO2`, in assay [1], the activation was -12.9%. The Potency in assay [6] is 2950 nM (active); in assay [7], 1860 nM (active); in assay [8], 3320 nM (active); in assay [3], 9340 nM (active); in assay [5], 3320 nM (active); in assay [4] it was 7420 nM (active).
In the case of `Clc1ccc(C(Cn2ccnc2)OCc2ccc(Sc3ccccc3)cc2)c(Cl)c1` (stereo not drawn), in assay [1], the activation is -3.95% and 8.63%. Further, the Potency entry in assay [6] was “inactive”. The Potency in assay [7] is 14800 nM (active); in assay [8], 20900 nM (active); in assay [3] it was 20900 nM (active).
As for `NC(=O)c1ccc(-c2nc(-c3ccc4c(c3)OCCO4)c(-c3ccccn3)[nH]2)cc1`, the activation in assay [1] is -1.5%. Further, the viability in assay [2] is 104%. For the same compound, the Potency result in assay [4] was “inactive”.
Take `Nc1cccc2c1C(=O)N(C1CCC(=O)NC1=O)C2=O` (stereo not drawn): in assay [1], the activation is 28.8%. Further, the Potency result in assay [6], in assay [8], in assay [3], in assay [5] and in assay [4] was “inactive” each time. Besides, in assay [7], the Potency is 1.3 nM (active).
With `CC[C@@H]1C(=O)N(C)c2cnc(Nc3ccc(C(=O)NC4CCN(C)CC4)cc3OC)nc2N1C1CCCC1`, in assay [1], the activation was 7.53%. Further, the Potency is 468 nM (active) in assay [2], 105 nM (active) in assay [3], 166 nM (active) in assay [5] and 332 nM (active) in assay [4].
Regarding `CC(=O)Oc1cc2c(s1)CCN(C(C(=O)C1CC1)c1ccccc1F)C2` (stereo not drawn), the activation in assay [1] was 29.4%. For the same compound, the viability in assay [2] was 102%. The Potency entry in assay [8], in assay [3] and in assay [4] was “inactive” throughout.
In the case of `COc1ccc(-c2ccc3c(N4CCOCC4)nc(N4C[C@@H](C)O[C@@H](C)C4)nc3n2)cc1CO`, the Potency was 21700 nM (active) in assay [1], 1180 nM (active) in assay [6], 1050 nM (active) in assay [7] and 934 nM (active) in assay [8].

These data come from PubChem BioAssay (NCATS).
